Experimental data published in PubChem BioAssay (EPA / NIEHS).
The source made the active and inactive calls. The calls were made as follows: active = hit-call score of the fitted dose curve at least 0.9, where 1 is the maximum; inactive = score below 0.9.

Molecular target: Bile acid receptor (Homo sapiens) (UniProt Q96RI1)
Test: ATG_IR1_CIS: Attagene CIS-FACTORIAL HepG2 Assay for human Nuclear Receptor Subfamily 1 Group H Member 4 (NR1H4), IR1 submotif (AID 2282946)
Settings: IR1 reporter transcription, actives raise or lower the signal
Procedure, shortened: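 Readout: reporter transcript levels by RT-PCR with fluorescent capillary electrophoresis, from HepG2 cells transiently transfected with multiplexed cis-regulated reporters and dosed 24 h. Gain- or loss-of-signal fitted versus DMSO negative control.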

Sequence of Bile acid receptor (Homo sapiens) (Q96RI1 whole entry, looked up): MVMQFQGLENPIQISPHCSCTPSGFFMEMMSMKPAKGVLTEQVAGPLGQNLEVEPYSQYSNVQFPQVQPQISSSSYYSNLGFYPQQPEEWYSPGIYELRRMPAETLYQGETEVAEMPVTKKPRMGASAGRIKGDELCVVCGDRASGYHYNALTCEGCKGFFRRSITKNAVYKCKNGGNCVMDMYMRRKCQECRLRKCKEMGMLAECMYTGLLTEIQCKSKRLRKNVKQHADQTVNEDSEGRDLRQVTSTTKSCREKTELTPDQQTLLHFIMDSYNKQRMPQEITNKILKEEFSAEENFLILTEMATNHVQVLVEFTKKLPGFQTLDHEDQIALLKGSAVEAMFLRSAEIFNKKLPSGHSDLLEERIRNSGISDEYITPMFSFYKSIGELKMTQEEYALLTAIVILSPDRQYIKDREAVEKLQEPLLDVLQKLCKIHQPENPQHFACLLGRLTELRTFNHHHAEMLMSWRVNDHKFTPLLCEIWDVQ

SMILES	outcome	AC50
CCCc1c(OCCCCc2nn[nH]n2)ccc(C(C)=O)c1O	inactive	
Clc1ccccn1	inactive	
c1cc(N(CC2CO2)CC2CO2)ccc1Cc1ccc(N(CC2CO2)CC2CO2)cc1 (stereo not given)		27.6 µM (active)
O=C(O)Cc1c[nH]c2ccccc12	inactive	
O=[N+]([O-])c1ccc2nc[nH]c2c1	inactive	
Cc1ccccc1S(N)(=O)=O	inactive	
C=C(C)C(=O)OCC1CCCO1 (stereo not given)	inactive	
CC(C)CC(=O)CC(C)CC(C)C (stereo not given)	inactive	
CC1=CCCC(C)(C)C12CCC(C)O2 (stereo not given)	inactive	

System: not listed separately
Test: ATG_GRE_CIS: Attagene CIS-FACTORIAL HepG2 Assay for human Glucocorticoid Response Elements (GRE) (AID 2282947)
Settings: HepG2 GRE cis-reporter, Attagene multiplex mRNA; actives raise or lower the signal
Procedure, shortened: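 HepG2, transient cis-reporter transfection, 24 h. Reporter mRNA: RT-PCR then CE, fluorescence. Fit both directions vs DMSO.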

SMILES	outcome
CC1(C)S[C@@H]2[C@H](NC(=O)[C@H](N)c3ccccc3)C(=O)N2[C@H]1C(=O)O	inactive
CCCc1c(OCCCCc2nn[nH]n2)ccc(C(C)=O)c1O	inactive
c1cc(N(CC2CO2)CC2CO2)ccc1Cc1ccc(N(CC2CO2)CC2CO2)cc1 (stereo not given)	inactive
CCCCCCOC(=O)CCCCCCCC(=O)OCCCCCC	inactive
O=C(O)Cc1c[nH]c2ccccc12	inactive
NCc1ccccc1	inactive
CC(C)CC(=O)O	inactive
Cc1cc(O)cc(C)c1Cl	inactive
CC(C)n1c(/C=C/[C@@H](O)C[C@@H](O)CC(=O)O)c(-c2ccc(F)cc2)c2ccccc21	inactive
Cc1ccccc1S(N)(=O)=O	inactive
C=C(C)C(=O)OCC1CCCO1 (stereo not given)	inactive
CC(C)CC(=O)CC(C)CC(C)C (stereo not given)	inactive
CCCOCCC	inactive
CN(C)CCC(c1ccc(Cl)cc1)c1ccccn1 (stereo not given)	inactive
CN(C)CCCN1c2ccccc2CCc2ccc(Cl)cc21	inactive
COC(OC)C(C)c1ccccc1 (stereo not given)	inactive
